Several values for one entry are separate records, joined by “and”; a condition that tells them apart may be missing. Equal entries are not always repeated. Results filed as inconclusive are left out. A call without a number means that no potency is given here. Activity calls are given as the source filed them. The call rests on the fitted dose curve.
Assay: qHTS assay for small molecules that induce genotoxicity in human embryonic kidney cells expressing luciferase-tagged ATAD5 - cell viability (AID 651634); further: nearly all actives have a fitted effect of over 25% in size
Conditions: HEK293T ATAD5-luc cells viability, CellTiter-Fluor, 15.5 h; series mostly up to 83.3 µM
Excerpt: National Center for Advancing Translational Sciences [NCATS]
NIH Chemical Genomics Center [NCGC]
U.S. Environmental Protection Agency [EPA]
National Institutes of Environmental Health Sciences [NIEHS]
National Toxicology Program [NTP]
U.S. Food and Drug Administration [FDA]
Enhanced Level of Genome Instability Gene 1 (ELG1; human ATAD5) protein levels increase in response to various types of DNA damage. Using a luciferase reporter-gene tagged with ElG1, a cell-based assay [developed by Kyungjae Myung, NHGRI, NIH] was used to measure the induction of ATAD5 in human embryonic kidney cells (HEK293T). So, increase in luciferase activity can be used to identify the compounds that cause genetic stress. In addition to genotoxicity, these cells were also used to test for cytotoxicity by measuring the protease activity within live cells.
Tox21 Assay Protocol Summary:
For cytotoxicity screening, 2,000 cells in 5 uL/well were dispensed into white, solid-bottom 1536-well plates using a Multidrop Combi (Thermo Scientific) dispenser. Following transfer of 23 nL compound or DMSO vehicle by a pin tool, the plates were incubated 15.5 hr at 37C and 5% CO2. 1 ul CellTiter-Fluor reagent (Promega, Madison, WI) was then added to each plate and following 30 min incubation at 37C, fluorescence intensity was quantified on a ViewLux CCD-based plate reader.
Potency means the concentration at half of the fitted maximal effect.

SMILES	Potency
Clc1ccc(C(Cl)(Cl)Cl)cc1	inactive
N#CCCCCC#N	inactive
O=NN1CCOCC1	inactive
N#Cc1nn(-c2c(Cl)cc(C(F)(F)F)cc2Cl)c(N)c1S(=O)C(F)(F)F (stereo not given)	inactive
CC(C)COC(=O)c1ccccc1C(=O)OCC(C)C	inactive
C[C@]12CCC(=O)C=C1CC[C@@H]1[C@@H]2CC[C@@]2(C)[C@H]1CC[C@]2(C)O	inactive
CCC1(c2ccc(N)cc2)CCC(=O)NC1=O (stereo not given)	inactive
CC(C)Nc1nc(Cl)nc(NC(C)C)n1	inactive
CC(C)=CC1C(C(=O)OCc2cccc(Oc3ccccc3)c2)C1(C)C (stereo not given)	inactive
O=NN(c1ccccc1)c1ccccc1	inactive
COP(=S)(OC)SCn1nnc2ccccc2c1=O	inactive
CCN(CC)C(=O)C(C)Oc1cccc2ccccc12 (stereo not given)	inactive
ClC(Cl)=C(Cl)C(Cl)=C(Cl)Cl	inactive
CCCCCCCCCCCCCl	inactive
CC(C)(O)C(=O)Nc1ccc([N+](=O)[O-])c(C(F)(F)F)c1	inactive
COP(=S)(OC)Oc1ccc(S(=O)(=O)N(C)C)cc1	inactive
O=P(OCCCl)(OCCCl)OCCCl	inactive
c1ccc(C2CO2)cc1 (stereo not given)	inactive
CC(O)CN(CC(C)O)CC(C)O (stereo not given)	inactive
C[N+](C)(C)CC(=O)O	inactive

SMILES	Potency
CNC(=S)S	inactive
O=C(O)CF	inactive
CCNCC	inactive
CCC(=O)Nc1ccc(Cl)c(Cl)c1	inactive
CC(C)Nc1ccc(Nc2ccccc2)cc1	inactive
CCCCCCCC[N+](C)(CCCCCCCC)CCCCCCCC	21.6 µM (active) and 19.3 µM (active)
C=CC(=O)OCC(CC)(COC(=O)C=C)COC(=O)C=C	15.8 µM (active) and 19.3 µM (active)
CCOP(=S)(OCC)OP(=S)(OCC)OCC	inactive
CC1(C)Cc2cccc(O)c2O1	inactive
N#Cc1cccnc1	inactive
N#CC(c1ccccc1)c1ccccc1	inactive
CC(C)(c1ccccc1)c1ccc(O)c(C(C)(C)c2ccccc2)c1	60.6 µM (active)
O=[N+]([O-])/N=C1\NCCN1Cc1ccc(Cl)nc1	inactive
CCC[CH2][Sn]([Cl])([CH2]CCC)[CH2]CCC	612 nM (active) and 3.06 µM (active)
CNC(=O)CSP(=S)(OC)OC	inactive
CC(C)(c1ccc(OCC2CO2)cc1)c1ccc(OCC2CO2)cc1 (stereo not given)	inactive
[CH3][Sn]([Cl])([Cl])[Cl]	inactive
CCOP(=S)(OCC)SCn1c(=O)oc2cc(Cl)ccc21	inactive
COc1ccc(C=O)cc1OC	inactive
Cc1ccc(N=CN(C)C=Nc2ccc(C)cc2C)c(C)c1	inactive

From PubChem BioAssay (Tox21)
